# From PubChem BioAssay AID504577 (NMMLSC, 2011)
# Screen size: about 350,000 compounds; about 1,300 (0.37%) were called active. The sample holds actives, similar compounds and a random draw of the others, so the mix is not that of the screen. Unmarked numbers belong to inactive results. No stated cut-off is given here; in the data, active means response mostly above about 7.3% (no sharp cut-off); inactive means mostly below about 5.4%.
# Test: yeast vacuolar ATPase proton transport modulators – pHLuorin cytosolic pH fluorescence, primary screen (AID 504577)
# Settings: S. cerevisiae, at 10 µM, active compounds read high
row,Structure (SMILES),response
1,COc1ccc(N2CCN(C(=O)CNC(=O)c3ccc(Br)o3)CC2)cc1,4.07%
2,CCN(CC)CC(=O)Nc1nn(-c2ccccc2)nc1C(N)=O,6.52%
3,COc1cccc(N2CCN(C(=O)Nc3ccc4c(c3)NC(=O)CO4)CC2)c1,0.53%
4,CSc1sc(C)cc1C1C(C#N)=C(N)N(c2cccnc2)C2=C1C(=O)CCC2 (stereo unspecified),-0.16%
5,CN1CCN(S(=O)(=O)c2cccc(C(=O)Nc3cccc(S(N)(=O)=O)c3)c2)CC1,0.8%
6,CCOc1cc(C(=O)N(Cc2ccccc2)c2ccc(C)cc2)ccc1OCC(=O)N1CCOCC1,-0.49%
7,Cc1scc(C(=O)NNC(=S)NCc2ccccc2)c1C,1.7%
8,O=C1c2ccccc2C(=O)N1CCCCCCN1C(=O)c2ccccc2C1=O,9.59% (active)
9,Cc1cc(=O)n2nc(N3CCCC3C(=O)NCCCN3CC(C)CC(C)C3)sc2n1 (stereo unspecified),-2.96%
10,O=C(O)CC12CC3CC(C1)CC(n1ncc(NCc4ccc(F)cc4)c(Cl)c1=O)(C3)C2,1.78%
11,O=C(C1=C[C@H](C2CC2)C[C@H](OCc2ccc(CO)cc2)O1)N1CCN(Cc2ccccc2)CC1,10.9% (active)
12,O=[N+]([O-])c1ccc(C=Nc2ccc(Cl)cc2Cl)s1,17.4% (active)
13,O=C(NCC1CCCCC1)c1cc(S(=O)(=O)N2CCCCC2)ccc1N1CCOCC1,11.1% (active)
14,Cc1ccc(NC(=O)CSc2sc3c(O)cc(=O)[nH]c3c2C#N)cc1C,2.04%
15,Cc1sc2ncnc(N3CCC(C(=O)Nc4nc5ccc(Cl)cc5s4)CC3)c2c1C,0.27%
16,CC(C)CCN1C(=O)c2ccc(C(=O)Nc3cccc(S(N)(=O)=O)c3)cc2C1=O,14.3% (active)
17,CNN/C(N=Cc1ccc([N+](=O)[O-])s1)=N\S(=O)(=O)c1cc(C)c(Cl)cc1SCc1ccccc1,1.05%
18,CN(CC(=O)NCC(c1ccccc1)N1CCCC1)S(=O)(=O)c1ccc(Cl)cc1 (stereo unspecified),-3.93%
19,Cc1cccc2c1cnn2C(=O)CCC(=O)NC1CCCCC1,-0.13%
20,O=C(CCn1nnnc1CN1CCOCC1)N1CCC(c2ccccc2Cl)C1 (stereo unspecified),3.42%
21,COc1ccccc1CNC(=O)COc1ccc(C)nc1[N+](=O)[O-],-0.89%
22,CSc1ncc(C(=O)Nc2ccc(C)cc2C)c(C)n1,1.53%
23,CC1(C)CC(=O)C(C=NCCN2CCN(C(=S)Nc3cccc(Cl)c3)CC2)=C(O)C1,-5.71%
24,COc1cccc(C(=O)Oc2cc(C)[nH]c(=O)c2[N+](=O)[O-])c1,0.78%
25,Nc1cc(N)nc(SCC(=O)Nc2cccc(S(=O)(=O)N3CCCCC3)c2)n1,5.46%
26,COc1ccc(C(=O)N(Cc2ccccc2)c2ccc(C)cc2)cc1S(=O)(=O)N1CCOCC1,7.49% (active)
